Measurements as given in PubChem BioAssay (Tox21).
Records with an inconclusive call do not appear. Entries that show only a call come without a potency. The source made the active and inactive calls. The call rests on the fitted dose curve; in most records, active means well fitted cell-killing curve with a large enough effect in the repeat runs; inconclusive means weak or mixed curves, or effect the other way; inactive means no such curve, though single readings can be large or run the other way.

Assay: qHTS assay to identify small molecule agonists of the farnesoid-X-receptor (FXR) signaling pathway - cell viability counter screen (AID 743218); further: nearly all actives have a fitted effect of over 45% in size
Conditions: FXR-bla HEK293T viability, CellTiter-Glo luminescence, 16 h; series mostly up to 62.6 µM
In short: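 FXR-UAS-bla HEK 293T cells exposed to compounds for 16 h at 37C. Cytotoxicity read in the same wells by CellTiter-Glo luminescence after 30 min at room temperature, following the beta-lactamase FRET read.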

SMILES	Potency	viability change, negative = cytotoxic
C[Si]1(C)N[Si](C)(C)N[Si](C)(C)N1	inactive	
Nc1ccc(S(=O)(=O)Nc2ccccn2)cc1	inactive	
OC[C@@H](O)[C@H](O)[C@@H](O)[C@@H](O)CO	inactive	
Cc1cc(C)cc([N+](=O)[O-])c1	inactive	
CC(=O)N1CCN(c2ccc(O)cc2)CC1	inactive	
NS(=O)(=O)c1cc2c(cc1Cl)NC(C(Cl)Cl)NS2(=O)=O (configuration not stated)	inactive	
OCCCCCCCl	inactive	
C=CCOc1cc(Cl)ccc1C(=O)NCCN(CC)CC	inactive	
CCCCCCCCCCCCC1CO1 (configuration not stated)	inactive	
CCOC(=O)CCCCCCCCC(=O)OCC	inactive	
CCOC(=O)OCC/C(SC(=O)OCC)=C(\C)N(C=O)Cc1cnc(C)nc1N	inactive	
C=CCCCCCCCCCCC		33.3% [at 5.95 µM] (inactive)
CC(=O)Nc1ncc([N+](=O)[O-])s1	inactive	
CC(=O)OC(C)c1ccccc1 (configuration not stated)	inactive	
FC(F)(F)c1ccc(Cl)cc1Cl	inactive	
Nc1cc(Cl)cc(S(=O)(=O)O)c1O	inactive	
CCCCCCCCCCC	inactive	
CCOC(=O)CCc1ccccc1	inactive	
CN=C(NC#N)NCCSCc1csc(N=C(N)N)n1	inactive	
CCOc1ccc(NC(=O)OC(C)C)cc1OCC	inactive	
Cc1ccc(S(=O)(=O)NC(=O)NC2CCCCCCC2)cc1	inactive	
NS(=O)(=O)c1cc2c(cc1Cl)NC(CC1CCCC1)NS2(=O)=O (configuration not stated)	inactive	
NC(Cc1c[nH]c2ccccc12)C(=O)O (configuration not stated)	inactive	
CCCCC/C=C/CC(=O)OC	inactive	
NCCc1ccn[nH]1	inactive	
C=C(C)[C@@H]1CC[C@@H](C)C[C@@H]1O	inactive	
Cc1nc(C)nc(N2C[C@@H](C)N(c3ccnc([C@@H](C)O)n3)[C@@H](C)C2)n1	inactive	
